Assay outcomes (PubChem)
Only some compounds are listed: those with a hit (about 3.1% of all), similar ones and a draw of the others.
BoNT-A LC inh2: BoNT A light chain protease inhibition. multiplex microsphere protease substrate cleavage, flow cytometry. inhibition, % at 10 µM. hit rate 0.17% among 360,000. AID 588499
PriA SSB inh: K. pneumoniae PriA-SSBct interaction inhibition; AlphaScreen SSBct-PriA binding, biotinylated peptide; inhibition, % at 33 µM; hit rate 0.6% among 430,000; AID 1272365; in the data active means inhibition mostly above about 37%, no sharp cut-off; inactive means mostly below about 20%
Autofluor counter: compound fluorescence in toxin protease inhibitor counterscreen. compound autofluorescence counterscreen, microsphere flow cytometry; stronger effect = higher value. fluorescence intensity (test concentration not listed). hit rate 3.1% among 360,000; in the data active means fluorescence intensity above about 16000; inconclusive means no clear call, values can overlap the other calls
BoNT-F LC inh: inhibitors of Botulinum neurotoxin F light chain protease. Multiplex microsphere protease cleavage assay, flow cytometry. inhibition, % at 10 µM. hit rate 0.22% among 360,000; in the data active means inhibition above about 35%, passing the limit was not always enough; inconclusive means no clear call, values can overlap the other calls
Anthrax LF prot: blocks Bacillus anthracis lethal factor protease; inhibition, % at 10 µM; AID 588501; hit rate 0.12% among 360,000; multiplex microsphere protease cleavage assay, LF; P15917
Each line names hits and unclear results; the compound was inactive in the other large screens; ! = not confirmed by another sample. Unless noted, no stated cut-off is given here; in the data, active means inhibition above about 30%; inconclusive means no clear call, values can overlap the other calls; inactive means below that.

COc1ccc(Oc2nnnn2-c2ccccc2)cc1	BoNT-A LC inh2 inconclusive, Autofluor counter 22772
S=c1nc(-c2ccc(Cl)cc2)[nH][nH]1	BoNT-F LC inh inconclusive
Nc1c(S(=O)(=O)c2ccccc2)c2nc3ccccc3nc2n1/N=C/c1ccco1	BoNT-A LC inh2 inconclusive, Autofluor counter 19798 (no result: PriA SSB inh)
COc1ccc(C(=O)N/C(=C/c2cccs2)C(=O)NCCCn2ccnc2)cc1OC	Autofluor counter 20263
Cc1ccc2cccc(C(=O)N3CCC(N4CCC(Oc5nccs5)CC4)CC3)c2n1	none (no result: BoNT-A LC inh2, Autofluor counter, BoNT-F LC inh, Anthrax LF prot)
O=C(NC[C@H]1CC(=O)N(Cc2ccc(F)cc2)C1)Nc1cccc(Cl)c1	none (no result: BoNT-A LC inh2, Autofluor counter, BoNT-F LC inh, Anthrax LF prot)
CCN(CC(=O)Nc1ccc2c(c1)OCCO2)Cc1cc(=O)oc2c(C)c(C)ccc12	BoNT-A LC inh2 inconclusive, Autofluor counter 20523
Cc1ccc(-n2c(-c3ccc(Br)cc3)c[n+]3c2CCc2ccc4cccnc4c2-3)cc1	Autofluor counter 21635
CC1=CC(=C2C(=O)NC(=O)NC2=O)C=C(C(F)(F)F)N1C(C)C	Autofluor counter 21183
Cc1ccc(CSCCNC(=O)/C=C/c2ccc(Cl)cc2)cc1	Autofluor counter 21860
Cc1cnc(C(=O)N2CCN(S(=O)(=O)c3ccc4ccccc4c3)CC2)cn1	Autofluor counter 20208
O=C(O)Cc1csc(Nc2ccc(F)cc2)n1	none (no result: BoNT-A LC inh2, Autofluor counter, BoNT-F LC inh, Anthrax LF prot)
COc1cccc(-c2ccc(=O)n(Cc3cccc(Cl)c3)n2)c1	none (no result: BoNT-A LC inh2, Autofluor counter, BoNT-F LC inh, Anthrax LF prot)
COc1ccc(C2C(C(C)=O)=C(O)C(=O)N2c2cccnc2)c(OC)c1 (stereo not given)	Autofluor counter 16553
CSc1nnc(CCc2c(C)[nH]c(=O)[nH]c2=O)o1	none (no result: BoNT-A LC inh2, Autofluor counter, BoNT-F LC inh, Anthrax LF prot)
Cc1nnc(SCC(=O)Nc2nc(-c3ccccc3)cs2)n1N	Autofluor counter 22717
CCN(CC)C1=NC(=[N+](CC)CC)c2ccccc21	Autofluor counter 17474
Cc1nc(N)c(C#N)c(-c2cccnc2)c1C	none
Clc1ccccc1Cn1nnc2c(NCCN3CCOCC3)ncnc21	none
COc1ccc(OC)c(NC(=O)CNC(=O)c2cccs2)c1	BoNT-A LC inh2 inconclusive, Autofluor counter 21327
COc1ccc(NC(=O)c2c[nH]c(=O)n(Cc3ccccc3F)c2=O)c(OC)c1	none (no result: BoNT-A LC inh2, Autofluor counter, BoNT-F LC inh, Anthrax LF prot)
CCC(=O)Nc1ccccc1C(=O)NC1CCCCC1	Autofluor counter 21479
Cn1c(=O)[nH]c(=O)c2c1nc(N1CCc3ccccc3C1)n2CCSc1nc2ccccc2s1	Autofluor counter 16749
O=C(Nc1nnc(-c2ccccc2)o1)C1CC(=O)N(c2ccccc2)C1 (stereo not given)	PriA SSB inh 44.0! (no result: BoNT-A LC inh2, Autofluor counter, BoNT-F LC inh, Anthrax LF prot)
Cc1ccc(NC(=O)Cn2nc(C)c3cnn(C(C)(C)C)c3c2=O)cc1Cl	none (no result: BoNT-A LC inh2, Autofluor counter, BoNT-F LC inh, Anthrax LF prot)
c1ccc(-c2cn(C[C@H]3CC[C@@H]([C@@H]4CC[C@H](Cn5cc(-c6ccccn6)nn5)O4)O3)nn2)nc1	PriA SSB inh 101
Cc1ncoc1C(=O)Nc1cccc(Cl)c1C	Autofluor counter 23395
CCc1nnc2sc(-c3cc(C)nc4ccc(Cl)cc34)nn12	none (no result: BoNT-A LC inh2, Autofluor counter, BoNT-F LC inh, Anthrax LF prot)
CC(=O)c1cccc(N(CC(=O)Nc2ccc(F)cc2F)S(C)(=O)=O)c1	Autofluor counter 22378
O=C(O)CSc1nnc(-c2ccncc2)n1CCc1ccccc1	Autofluor counter 22072
CCOC(=O)c1ccc(NC(=O)Cn2cccc2)cc1	Autofluor counter 22123
O=C(Cn1cnc2ccccc21)NCCCN1CCOCC1	Autofluor counter 24254
CCOc1ccc(NC(=O)C2CCN(c3ccc(-c4ccco4)nn3)CC2)cc1	none (no result: BoNT-A LC inh2, Autofluor counter, BoNT-F LC inh, Anthrax LF prot)
Cc1cn2c3c(=O)n(C)c(=O)n(C)c3nc2n1CC(=O)C(C)(C)C	none (no result: BoNT-A LC inh2, Autofluor counter, BoNT-F LC inh, Anthrax LF prot)
C=COCCNC(=O)C1CC(=O)N(c2ccc(C)cc2)C1 (stereo not given)	Autofluor counter 24393
CC(NC(=O)NC(=O)c1cccc(Cl)c1)c1ccccc1 (stereo not given)	none
CCOc1ccc(C(=O)NN=Cc2cccc3cccnc23)cc1	PriA SSB inh 88.5 (no result: BoNT-A LC inh2, Autofluor counter, BoNT-F LC inh, Anthrax LF prot)
O=C(CSc1nc(O)cc(=O)n1-c1ccccc1)NCc1ccccc1	Autofluor counter 16693
O=C(NCCN1CCN(c2ccccc2)CC1)c1cccs1	none (no result: BoNT-A LC inh2, Autofluor counter, BoNT-F LC inh, Anthrax LF prot)
COc1ccc(/C=N/NC(=S)Nc2ccccc2)cc1COc1cccc(C)c1C	none (no result: PriA SSB inh)
Cc1nc(C(=O)N2CCc3nc4ccc(Cl)cn4c(=O)c3C2)cs1	none (no result: BoNT-A LC inh2, Autofluor counter, BoNT-F LC inh, Anthrax LF prot)
Cc1cc(C)cc(CSCC(=O)N/N=C/c2ccc(OCC(=O)NCc3ccco3)cc2)c1	Autofluor counter 21576 (no result: PriA SSB inh)
COC(=O)C1=C(C)N=c2s/c(=C/c3ccoc3)c(=O)n2C1c1ccccc1 (stereo not given)	Autofluor counter 21630 (no result: PriA SSB inh)
Cc1cc(OCC(=O)Nc2ccc(C)c(F)c2)nc(N2CCCCCC2)n1	none (no result: BoNT-A LC inh2, Autofluor counter, BoNT-F LC inh, Anthrax LF prot)
COc1ccccc1N1CCN(C(=O)C2C3C=CC4(CN(Cc5ccccc5Cl)C(=O)C24)O3)CC1 (stereo not given)	Autofluor counter 20591
Cc1nc(NC(=O)c2ccccc2)sc1-c1csc(NCCc2ccccc2)n1	Autofluor counter 25254
COc1cc(C(=O)NCCC(=O)NC(C)C)cc(OC)c1OC	none
CCN1C(=O)/C(=C\C=C2/C=CC=CN2CC)SC1=S	none
O=C(O)c1ccc(COc2ccccc2Cl)cc1	none
